Measured values: the supplement of paper PMC4466236
Over roughly 33,000 sequences, “E-score (dimensionless, -0.5 to 0.5)” has its median near -0.058; the highest 2% begin near 0.35. Many of the other results were omitted from the sample, so the highest values are more common in it than they were.

system: MvaT; test: PBM 8-mer E-score (mean of HK and ME arrays) (E-score (dimensionless, -0.5 to 0.5)); higher = stronger relative binding preference
Description: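 Protein binding microarray: GST-tagged full-length MvaT (P. aeruginosa PAO1) bound to two universal double-stranded 60-mer arrays (ME and HK), each with a constant 25-mer primer and a variable 35-mer region covering all 8-mers. The 8-mer E-score (rank-based, range -0.5 to 0.5, >0.45 = specific binding) is the mean of the two arrays.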

Row | Sequence | PBM 8-mer E-score
1 | CGATTATA | 0.292
2 | GACCGAAA | -0.0789
3 | GGCGTCCA | -0.193
4 | GCTATAGA | -0.132
5 | ACTTAAAA | 0.226
6 | GAAAACAC | 0.0574
7 | ACGAGGCT | -0.135
8 | ATTGGTAC | 0.139
9 | AAATTAGG | 0.165
10 | ACTATGTG | 0.172
11 | AACTGGTC | -0.0685
12 | GGGCGCTA | -0.265
13 | GGTCTGTA | -0.219
14 | CTATTTAA | 0.274
15 | ATAAGTTG | 0.342
16 | TATCAATA | 0.365
17 | AGGTGGGC | -0.177
18 | GTAGTTAA | 0.283
19 | GTAAGCGA | 0.0773
20 | GGGTTCAC | -0.111
21 | CGAATAAA | 0.254
22 | CGATACGC | -0.172
23 | ATATAATG | 0.402
24 | CATTACGA | 0.0396
25 | AGAATATG | 0.277
26 | ATGTCGAC | 0.0419

Row | Sequence | PBM 8-mer E-score
27 | ACCATATC | 0.099
28 | CGATAATA | 0.301
29 | CTATTATC | 0.263
30 | CCCGGCGA | -0.269
31 | AATATTTC | 0.404
32 | GAATAGTA | 0.229
33 | CATTTAAA | 0.386
34 | AAATTTAA | 0.408
35 | AATAACCG | 0.367
36 | GTTTAAAA | 0.293
37 | TATATCAA | 0.352
38 | ACTTTAAT | 0.414
39 | AGAAATAT | 0.356
40 | CAGGACAC | -0.248
41 | ATCCCGCC | -0.0462
42 | CCTTATTA | 0.292
43 | CGGAGAGA | -0.145
44 | ATTTTTTC | 0.132
45 | CATTTATC | 0.241
46 | GTATGTTA | 0.288
47 | ACAGTTAT | 0.305
48 | AAATATAA | 0.442
49 | AACTCGTC | 0.0126
50 | ATGTATAA | 0.35
51 | AATTTCCC | 0.207
52 | ATTATCAG | 0.354

Row | Sequence | PBM 8-mer E-score
53 | CGATGGTC | -0.364
54 | AATAGAGA | 0.217
55 | TACACATA | 0.242
56 | TACTCTGA | -0.066
57 | AACACACA | 0.187
58 | AGTCCGAG | -0.29
59 | AACTATAA | 0.382
60 | AGTCAGAG | -0.21
61 | CATTAACA | 0.274
62 | ACTAACTA | 0.381
63 | ATAAAAGG | 0.119
64 | GTATTATA | 0.437
65 | ATAAGTGC | 0.178
66 | AATATCCC | 0.174
67 | CTAATCAA | 0.102
68 | AAATTAAG | 0.361
69 | ATGTTGGA | 0.125
70 | CGACCCAA | -0.0201
71 | GAGTATTA | 0.269
72 | ATTATTAC | 0.439
73 | ATGTTATG | 0.152
74 | TGAAATAA | 0.314
75 | ATATGTTA | 0.423
76 | AAATGCCT | -0.0883
77 | AATATACA | 0.413
78 | ATCCCAGA | -0.203

Row | Sequence | PBM 8-mer E-score
79 | ACAATTAG | 0.315
80 | CAATTTAA | 0.366
81 | ATGCGTCC | -0.205
82 | ACTTATTC | 0.229
83 | ATGGGTAC | -0.0802
84 | TATTAGGA | 0.247
85 | GTAACTGA | 0.199
86 | TAGTTATA | 0.402
87 | ACAGGACT | -0.164
88 | AACTTTCG | 0.255
89 | AGTATTAC | 0.306
90 | ATGTTCTA | 0.0957
91 | ACTATATA | 0.452
92 | ATACAAAA | 0.304
93 | CTATTTGA | 0.229
94 | GATTGTAA | 0.109
95 | ACTCAGTA | 0.118
96 | ATATAAGC | 0.311
97 | TCCTGTCA | -0.158
98 | ACAACAAC | 0.216
99 | ATAATGAT | 0.275
100 | AAAATTAT | 0.355
101 | TTAAATAA | 0.445
102 | AGACCAAG | -0.0618
103 | ACGCGTCG | -0.0515
104 | CGTGAAGC | -0.218

Row | Sequence | PBM 8-mer E-score
105 | TAGGAAAA | 0.015
106 | ATAATACA | 0.407
107 | GTTAACTA | 0.362
108 | CTGTTATC | 0.0487
109 | CTAGTATC | -0.0351
110 | AGGGTACC | -0.343
111 | GCCGAGAA | -0.0283
112 | AGGAGCAG | -0.32
113 | GTAATTGA | 0.264
114 | ACAACTTG | 0.237
115 | AATAGACC | 0.00124
116 | TGGTGCAA | 0.0798
117 | AATCCACA | 0.139
118 | AAAGCATA | 0.0331
119 | AGGCTTAG | -0.104
120 | AAAATATT | 0.435
121 | CCCGGTTA | 0.00633
122 | ACCACATC | -0.0359
123 | GACCTTGA | -0.138
124 | CTCCGGTA | -0.227
125 | TACTATCA | 0.276
126 | ACCCTTCC | -0.184
127 | CAATGAGA | -0.0714
128 | GCGGGTTA | 0.0558
129 | ATACCAAG | -0.0486
130 | CCTATCTC | 0.0122

Row | Sequence | PBM 8-mer E-score
131 | AGTTAAAA | 0.37
132 | CAATATAA | 0.404
133 | CTAAAAAG | 0.00374
134 | CTTATTTA | 0.391
135 | ATAGTTTC | 0.275
136 | AGATGAGA | 0.0308
137 | TAATCTAA | 0.292
138 | AATTAGTA | 0.384
139 | AGAGATGC | -0.101
140 | ATTTGTTG | 0.172
141 | GTTTAAGA | 0.246
142 | ACGCTCTC | -0.273
143 | AAATTTGT | 0.264
144 | ACACATAA | 0.273
145 | GGTTAAAC | 0.0681
146 | ATTATACC | 0.337
147 | GTAATAAC | 0.297
148 | ATTTGTTC | 0.206
149 | GCTTATTA | 0.254
150 | ATAATGTC | 0.337
151 | AATATTGA | 0.327
152 | CACGCCAG | -0.233
153 | ACTTATAC | 0.326
154 | AAGTAGGT | 0.0927
155 | GATATTGA | 0.228
156 | ATAAATCC | 0.25

Row | Sequence | PBM 8-mer E-score
157 | ATCCAAAA | 0.1
158 | ACATTAGG | 0.0719
159 | CGCACCCC | -0.26
160 | TAAAGGAA | 0.0516
161 | CCGCACGA | -0.13
162 | ACAACAAT | 0.372
163 | GCTATAAC | 0.13
164 | ATAACATA | 0.359
165 | ACATACAA | 0.362
166 | ACTTATAG | 0.251
167 | CCTTAAAA | 0.0816
168 | GATATGAA | 0.156
169 | TAATTACA | 0.384
170 | CAACTTTA | 0.297
171 | AATAATTA | 0.463
172 | ACATATGA | 0.179
173 | AAACAATA | 0.375
174 | GTTGGCCA | -0.0756
175 | TAGTAAAA | 0.315
176 | GAGCAAAC | -0.0867
